TRPML1 inh: human mucolipin-1 channel inhibition; AID 624415; TRPML1-inducible cells, Ca2+ dye fluorescence, FDSS; active compounds read low; inhibition of EC80 agonist-evoked calcium signal; Q9GZU1; activity change, negative = inhibition, % (test concentration not listed); actives 0.02% (n = 390,000); in the data active = activity change below about -50%;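 note: stimulus is agonist 54-4 at its EC80 concentration; % is set by controls: 0 for no effect and ±100 for the full control effect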
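TRPML1-DL cells, Tet-induced overnight (~16 h, 37 °C) at 1,500 cells/well, were loaded with Ca8 no-wash dye plus quencher for 45-90 min at room temperature. Compounds were pinned during FDSS kinetic reading; agonist 54-4 at EC80 (4 uM final) then added.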
Glioma ERSR ind: induces the endoplasmic reticulum stress response in human glioma cells | U87-MG GRP78 promoter luciferase reporter, 16 h | Potency, µM, for the others: at the top dose activation, actives largely listed as activators | actives 0.02% (n = 420,000); active = well fitted activation curve with a large enough effect; note: potency is the fitted concentration of half-maximal effect; series mostly up to about 76 µM; % of control where 0% means no effect; nearly all actives have a fitted effect of over 35% in size
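Stably transfected U87-MG glioma cells carrying a GRP78-based luciferase sensor; 16 h compound incubation. Luminescence end-point read 10 min after Bright-Glo addition at room temperature.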
TRPML1 agonist: agonists of human TRPML1 channel. Q9GZU1. TRPML1-expressing cells, Ca2+ dye fluorescence, FDSS. activation, % (no concentration beside the values). actives 0.12% (n = 410,000). AID 624414; in the data active = activation above about 50%; note: 0% is about no effect
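Tetracycline-induced TRPML1-DL cells are seeded and incubated overnight before loading with a no-wash Ca2+ dye and quencher. Agonist activity is taken from the 110 s fluorescence read following compound pin-transfer on an FDSS, before EC80 54-4 challenge.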
TRHR PAM: allosteric enhancers of human TRH receptor; P34981; TRHR cells, fluo-8 calcium fluorescence, EC20 TRH enhancement; enhancement, % at 2 µM; actives 0.66% (n = 360,000); in the data active = enhancement above about 30%; note: 0% is about no effect
Target sequence (P34981 whole entry, looked up): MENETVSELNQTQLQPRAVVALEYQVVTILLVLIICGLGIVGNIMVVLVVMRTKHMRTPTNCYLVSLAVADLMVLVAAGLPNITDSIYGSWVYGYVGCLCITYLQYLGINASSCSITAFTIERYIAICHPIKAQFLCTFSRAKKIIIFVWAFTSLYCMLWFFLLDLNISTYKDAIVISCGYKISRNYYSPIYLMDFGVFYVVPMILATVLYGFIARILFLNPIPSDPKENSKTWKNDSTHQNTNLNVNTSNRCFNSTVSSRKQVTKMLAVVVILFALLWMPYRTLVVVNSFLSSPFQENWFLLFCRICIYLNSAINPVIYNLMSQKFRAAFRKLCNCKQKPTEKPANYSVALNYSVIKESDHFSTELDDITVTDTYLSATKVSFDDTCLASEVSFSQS
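Enhancer read-out: after compound pinning and an initial kinetic agonist-mode read, an EC20 of TRH (10 nM final) was injected and fluo-8 calcium signal (Ex 480/Em 530) followed at 1 s/cycle for 100 cycles in TRHR-expressing cells.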
TRHR agonist: activates the human TRH receptor; P34981; TRHR cells, calcium flux fluo-8, FDSS agonist mode; activation, % at 2 µM; actives 0.18% (n = 360,000); AID 493084; in the data active = activation above about 30%; note: 0% is about no effect
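Fluo-8-loaded TRHR cells; 10 s baseline, compound added, kinetic Ca2+ fluorescence read 1/s, agonist mode.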
Starred values were filed as active, the others as inactive. Only some compounds are listed: those with a hit (about 0.8% of all), similar ones and a draw of the others.

For CCN1CCN(S(=O)(=O)c2ccc(Cl)c(C(=O)Nc3ccccc3N3CCCCC3)c2)CC1 the results were TRPML1 inh -16.3, Glioma ERSR ind -2.4%, TRPML1 agonist 100.3*, TRHR PAM -2.1 and TRHR agonist -0.1.
COCCOc1ccc(C(F)(F)F)cc1NC(=O)COC(=O)c1c(C)noc1C was read as TRPML1 inh 22.1, Glioma ERSR ind -3.7%, TRPML1 agonist 1.4, TRHR PAM 33.8* and TRHR agonist -1.1.
`COC(=O)c1ccccc1-c1cc(C)cc2c1OC(CNC(=O)c1occc1C)C2` (configuration not stated) gave Glioma ERSR ind 3.6%.
CCN1CCN(C2=CC3=CC(=C(C#N)C#N)CCC3CC2)CC1 (configuration not stated) was read as TRPML1 inh -7.3, Glioma ERSR ind -3.0%, TRPML1 agonist 95.6*, TRHR PAM -21.6 and TRHR agonist 235.1*.
Screening CC1CCN(C(=O)Cn2c(=O)oc3cc(S(=O)(=O)N4CCCCC4)ccc32)CC1 returned TRPML1 inh -5.6, Glioma ERSR ind -5.2%, TRPML1 agonist 0.4, TRHR PAM -0.2 and TRHR agonist 0.2.
COc1cc(/C=C2\SC(=S)N(NC(=O)c3cccc(O)c3)C2=O)ccc1O was read as TRPML1 inh -0.6, Glioma ERSR ind 2.0%, TRPML1 agonist 20.6, TRHR PAM 9.0 and TRHR agonist 75.0*.
Screening Cc1cc(NC(=O)c2c(-c3c(F)cccc3Cl)noc2C)no1 returned TRPML1 inh 20.3, Glioma ERSR ind -2.4%, TRPML1 agonist -0.4, TRHR PAM -0.8 and TRHR agonist 0.2.
COc1ccc(OC)c(/C=C2/Sc3ccccc3C2=O)c1 was read as TRPML1 inh -11.6, Glioma ERSR ind 4.8%, TRPML1 agonist 53.8*, TRHR PAM 2.6 and TRHR agonist 65.8*.
For O=C(NCCCN1CCCC1=O)c1cccc(NS(=O)(=O)c2ccc(Br)cc2)c1 the results were TRPML1 inh 6.3, Glioma ERSR ind 0.0%, TRPML1 agonist 0.2, TRHR PAM 33.4* and TRHR agonist 0.1.
For COc1ccc(OC)c(C(=O)N2CCOc3ccc(C(C)(O)CN(C)C)cc3C2)c1 (configuration not stated) the results were Glioma ERSR ind -1.3%.
CC[C@@H](C(=O)[C@@H](C)[C@@H](O)[C@H](C)CCc1ccc(C)c(O)c1C(=O)O)[C@H]1O[C@](CC)([C@H]2CC[C@](O)(CC)[C@H](C)O2)C[C@@H]1C was read as TRPML1 inh 16.6, Glioma ERSR ind -9.6%, TRPML1 agonist inconclusive, TRHR PAM 40.2* and TRHR agonist 99.9*.
For CCOC(=O)c1ccccc1NC(=O)CN(c1ccccc1OCC)S(C)(=O)=O the results were TRPML1 inh -1.2, Glioma ERSR ind 3.4%, TRPML1 agonist 2.2, TRHR PAM -2.5 and TRHR agonist -0.5.
For O=C(/C=C/c1ccco1)NC(=S)Nc1cccc([N+](=O)[O-])c1 the results were TRPML1 inh 13.0, Glioma ERSR ind -6.0%, TRPML1 agonist -0.3, TRHR PAM 32.3* and TRHR agonist -0.6.
`N#Cc1nc(Nc2cccc(F)c2)nc(NC2CCCC2)n1` gave TRHR PAM -0.4 and TRHR agonist 0.3.
For COc1ccc(NC(=O)c2sc3nc(-c4cc5ccc(OC)cc5oc4=O)[nH]c(=O)c3c2C)cc1 the results were TRPML1 inh 3.9, Glioma ERSR ind -4.0%, TRPML1 agonist -0.1, TRHR PAM 5.7 and TRHR agonist 0.3.
`CC1=NN(c2ccccc2)C(=O)C1=Cc1ccccc1` gave TRPML1 inh 0.5, Glioma ERSR ind -4.1% and TRPML1 agonist -0.5.
For Cc1ccc2nc(SCC(=O)N3CCOc4ccc(CN5C[C@@H](C)O[C@@H](C)C5)cc4C3)[nH]c2c1 the results were Glioma ERSR ind -1.6%.
`CCN(CC)c1ccc2c(c1)OC(N)=C(C#N)C2c1cccnc1` (configuration not stated) gave TRPML1 inh 5.7, Glioma ERSR ind 2.1%, TRPML1 agonist 70.1*, TRHR PAM -2.9 and TRHR agonist 23.1.
For COc1ccccc1N1CCN(C2CCCN(C(=O)c3cc(C4CC4)on3)C2)CC1 (configuration not stated) the results were TRPML1 inh -61.2*, Glioma ERSR ind -8.1%, TRPML1 agonist 1.3, TRHR PAM 1.8 and TRHR agonist 0.1.
Screening Cc1cccc(S(=O)(=O)c2cn(C)c3cc(N4CCN(c5ccccc5)CC4)c(F)cc3c2=O)c1 returned TRPML1 inh 1.0, Glioma ERSR ind -1.0%, TRPML1 agonist 2.1, TRHR PAM 31.7* and TRHR agonist -0.5.
N#Cc1cccc(NC(=O)c2ccc3c(c2)N(Cc2cccc(Cl)c2)C(=O)c2ccccc2S3(=O)=O)c1 was read as TRPML1 inh -16.6, Glioma ERSR ind -4.3%, TRPML1 agonist 2.7, TRHR PAM 31.0* and TRHR agonist 2.2.
CN1CCc2c(sc(NC(=O)c3ccc(S(=O)(=O)N4CCCC4)cc3)c2C(N)=O)C1 was read as TRPML1 inh 34.4, Glioma ERSR ind -3.6%, TRPML1 agonist 1.8, TRHR PAM 10.9 and TRHR agonist 1.7.
Screening OC1(c2ccc3c(c2)CN(Cc2nccs2)CCO3)CCN(c2ccccc2F)CC1 returned Glioma ERSR ind 2.2%.
CN(Cc1cc(-c2ccccc2)on1)C(=O)c1cc(COc2c(F)cccc2F)on1 was read as Glioma ERSR ind 14.2%, TRHR PAM 34.0* and TRHR agonist 0.2.
`Cc1cc2c(s1)c1cnn(Cc3ccc(C)c(F)c3)c(=O)c1n2C` gave TRHR PAM 6.9 and TRHR agonist -0.1.
Screening CC(C)(C)n1ncc2c(=O)n(Cc3ccccc3CS(=O)(=O)c3ccccc3)cnc21 returned TRPML1 inh -6.9, Glioma ERSR ind -2.2% and TRPML1 agonist 1.4.
`CSC1=NSC2=NC(=O)/C(=C\c3coc4ccccc4c3=O)C(=N)N12` gave TRPML1 inh -10.1, Glioma ERSR ind 3.3%, TRPML1 agonist 76.0*, TRHR PAM 18.5 and TRHR agonist 120.9*.
Screening CCOC(=O)c1cnc2c(C#N)cnn2c1N returned TRPML1 inh 3.0, Glioma ERSR ind -5.2%, TRPML1 agonist 0.5, TRHR PAM 36.3* and TRHR agonist 0.5.
Cc1cccc(-n2c(SCC(=O)N3CCCC3)nc3n[nH]c(C)c3c2=N)c1 was read as TRPML1 inh 0.8, Glioma ERSR ind -3.2%, TRPML1 agonist -0.4, TRHR PAM 40.1* and TRHR agonist -1.3.
`Cc1ccc(CN2CCOc3ccc(CN4CCC(O)(c5cccnc5)CC4)cc3C2)cc1C` gave Glioma ERSR ind -6.2%.
Screening Cc1ncc2c(c1CNC(=O)c1ccccc1F)CCN(C(=O)c1ccccc1-n1cccn1)C2 returned Glioma ERSR ind -4.2%.
`CC(CCc1ccc(O)cc1)N1CCOc2c(O)cc(-c3nc4ccccc4s3)cc2C1` (configuration not stated) gave Glioma ERSR ind -1.3%.

Screens from PubChem.
